Screening results: PubChem, several laboratories
INS promoter inh: TRM-6 insulin promoter activity inhibition; TRM-6 cells (human fetal islet line), insulin promoter-eGFP reporter, imaging; reporter expression induced with tamoxifen; inhibition, % at 2 µM; hit rate 0.9% among 130,000; AID 1273;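 active = inhibition above the mean plus 3 SD, with well images judged a real hit on visual review, cut at about 60% in these data, passing the limit was not always enough; inconclusive = inhibition over the cutoff but images rejected on review; inactive = inhibition not above the cutoff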
Measles CPE: protection of cells from measles virus; Measles virus-infected cells, CPE protection, absorbance; protection (pct of control), % at 4 µM; hit rate 1.5% among 140,000; AID 841; in the data active = protection mostly above about 24%, no sharp cut-off; inactive = mostly below about 26%
sdo1 growth: restores growth of sdo1-depleted yeast; z-score at 10 µM; S. cerevisiae sdo1-depleted JHY4D growth rescue, OD600 30 h; hits give high values; pdr5 snq2 efflux-pump mutant strain; hit rate 0.21% among 140,000; AID 817;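 active = z-score above 3 at both the 24 hr and the 30 hr optical density reads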;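 note: z-score against mean and SD of all compound wells on the same plate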
ROMK mod: human ROMK K+ channel modulation, primary screen; Tet-inducible ROMK, thallium flux fluorescence; actives lie on both sides; hit rate 2% among 130,000; P48048; AID 1918; B-score at 10 µM;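 active = signal ratio slope over the read window, or its plate-corrected B-score, at least 3 SD from the plate mean, either direction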;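 note: B-score of the F/F0 ratio slope over 7 to 12 s after thallium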
Target sequence (P48048 whole entry, looked up): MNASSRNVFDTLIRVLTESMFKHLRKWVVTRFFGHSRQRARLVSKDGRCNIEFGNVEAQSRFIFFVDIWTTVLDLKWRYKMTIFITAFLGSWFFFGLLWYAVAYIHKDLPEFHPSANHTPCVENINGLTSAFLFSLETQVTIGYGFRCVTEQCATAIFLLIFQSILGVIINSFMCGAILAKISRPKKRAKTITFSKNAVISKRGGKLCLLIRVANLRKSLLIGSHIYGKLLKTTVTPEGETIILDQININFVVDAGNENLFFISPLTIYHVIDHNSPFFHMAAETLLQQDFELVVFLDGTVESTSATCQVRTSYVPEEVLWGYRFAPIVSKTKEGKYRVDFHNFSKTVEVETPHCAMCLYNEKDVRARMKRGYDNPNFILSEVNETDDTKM
Starred values were filed as active, the others as inactive; ? = inconclusive; nt = not tested or not shown; [ ] = dose if it differs, or a comment. Sampled rows, rich in hits. Any-hit rate of the full collection: about 3%.

SMILES	INS promoter inh	Measles CPE	sdo1 growth	ROMK mod
Cc1ccc(N2CCN(S(=O)(=O)N3CCCCC3)CC2)cc1Cl	70*	9	0.29	0.16
Cn1cc(-c2nc3ccccc3[nH]2)c2ccccc21	100*	8	-0.75	-0.011
CCN(CC)C(=O)C1CCN(Cc2cccc(OCc3ccccc3)c2)CC1	nt	6	-0.34	-3.1*
CC(C)(O)C#Cc1ccc(C(=O)N2CCN(c3ccc(Cl)cc3)CC2)cc1	38	nt	nt	nt
N#Cc1cnn(-c2cccc(Cl)c2)c1N	nt	nt	nt	0.26
Cc1c(NC(N)=O)c(=O)n(-c2ccccc2)n1C	-248	nt	nt	0.59
N#C/C(=C\c1cccs1)c1nc2ccccc2[nH]1	85*	17	-1.7	-0.57
O=C(CSCc1ccc(F)cc1)N1CCN(c2ccccc2)CC1	-34	79*	-0.32	nt
CCCCC(c1nnnn1C1CCCC1)N1CCN(C2CCCC2)CC1 (configuration not stated)	-79	3	0.3	-3.2*
Cc1ccccc1CNC(=O)c1ccccc1N	-46	1	0.16	-0.76
CCc1ccc2oc(-c3ccc(OC)cc3)cc(=Nc3cccc(C(=O)O)c3)c2c1	nt	nt	nt	2.3*
CC(C)C(NC(=O)COc1ccccc1)C(=O)O (configuration not stated)	13	44*	-0.52	nt
CCOC(=O)N1CCC(N2Cc3cccc(C(=O)Nc4cccc(F)c4)c3C2=O)CC1	56	nt	nt	0.65
CCn1cc(C2=NC(c3ccccc3)CO2)c2ccccc21 (configuration not stated)	25	4	-1.7	-1.2
CCCCSc1ccc2nc(-c3ccc(C#N)cc3)cn2c1	nt	43*	-1.1	-0.014
COc1cccc2c1nc(C)c1cc(C)oc12	nt	1	-0.06	nt
Cc1ccc(C(C(=O)NC2CCCCC2)N(Cc2ccco2)C(=O)Cn2cnc3ccccc32)cc1 (configuration not stated)	25	4	0.05	-3.3*
Cc1cccc(NC(=O)CSc2nnnn2-c2ccc3c(c2)OCCO3)n1	nt	nt	nt	-0.098
CC(C)N(CCNCc1nnc(-c2ccccc2)o1)C(C)C	nt	nt	nt	0.22
Cc1nnc(SCC(=O)N(C)c2ccccc2)n1Cc1ccccc1	nt	nt	nt	-0.13
c1ccc2c(c1)[nH]c1c(N3CCSCC3)ncnc12	94*	5	-0.47[13.6 µM]	-1.5
COc1ccc2c(c1)O[C@@H](c1cccc(C(F)(F)F)c1)[C@H](O)C2=O	-73	7	-0.87	0.97
C#CCn1c(S(=O)(=O)Cc2ccc(F)cc2)nc(-c2ccccc2)c1-c1ccccc1	-34	52*	-1.2	nt
CCOC(=O)C1CCN(S(=O)(=O)c2ccc(OC)c(Cl)c2)CC1	-18	nt	nt	0.2
Cc1ccc(C2=NN(C(=O)C3CCCO3)C(c3ccco3)C2)cc1 (configuration not stated)	4	nt	nt	-1.6
SMILES	INS promoter inh	Measles CPE	sdo1 growth	ROMK mod
Cn1c(SCC(=O)O)nnc1C1CCCCC1	83*	23	0.49	nt
CCn1cc(C(C)NC(=O)COc2ccc(Cl)cc2C)c(C)n1 (configuration not stated)	-31	11	1.6	-1.2
CC(=O)Nc1ccc(S(=O)(=O)NCc2cccnc2)cc1	-53	14	1.2	nt
O=C(CN(Cc1ccco1)C(=O)CNS(=O)(=O)c1ccc(F)cc1)NCCc1ccccc1	nt	39*	0.7	nt
O=C(c1cccs1)c1ccc(-c2cccs2)s1	nt	11	-0.81	0.94
CCC1(CC)Cc2ccccc2-c2nc(NCCCO)[nH]c(=O)c21	nt	nt	nt	-2.9
CN1CCCN(Cc2nc(-c3cccc(C(F)(F)F)c3)no2)CC1	nt	nt	nt	1.5
CCSc1nc2ccccc2n1C(=O)c1ccc(S(=O)(=O)N2CCCCC2)cc1	82*	22	0.13	nt
CC1(C)Cc2c(sc3nc[nH]c(=O)c23)CO1	100*	nt	nt	0.21
COc1cc(/C(C)=N\NC(=O)CSc2nc3ccccc3n2C)ccc1O	nt	nt	nt	-0.86
CN(C)Cc1ccccc1Cc1ccccc1	-13	38*	0.45	-0.19
Cc1nnc(-c2cnn(C)c2N)n1Cc1cccc(Cl)c1	89*	3	-0.19	0.31
CCOC(=O)C1Cc2ccccc2CN1 (configuration not stated)	nt	2	-0.24	1.6
Cc1cc2c(c(=O)o1)C(CC(C)C)C(C#N)=C(N)O2 (configuration not stated)	nt	11	0.82	-0.53
Cc1ccc(C(=O)NNC(=O)c2cc(OCC(F)(F)F)ccc2OCC(F)(F)F)cc1	2	7	-0.23	nt
Cc1cc(SCC(=O)c2ccc(O)c(O)c2)nc2ccccc12	-87	nt	nt	0.23
COc1ccc(/C=N/n2c(N)c(S(=O)(=O)c3cccs3)c3nc4ccccc4nc32)cc1OC	7	32*	0.14	nt
